Bioassay records: PubChem, National Center for Advancing Translational Sciences (NCATS)
RE007 growth inh = less growth of the S. pombe RE007 Vpr strain | S. pombe RE007 Vpr strain, BacTiter-Glo ATP luminescence, 24 h | Potency, µM (titrated, usually from 92.2 µM), for inactives: at the highest dose activity change, negative = less growth, most hits filed as inhibitors | hit rate 0.21% among 360,000 | AID 651644; active = well fitted falling curve with a large enough effect; inconclusive = small, poorly fitted or top-dose-only effect; inactive = no such curve, though single readings can be large or run the other way; note: % is set by controls: 0 for no effect and ±100 for the full control effect; nearly all actives have a fitted effect of over 50% in size
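Fission yeast strain RE007, carrying one chromosomally integrated HIV-1 vpr copy, was seeded at OD 0.01 in PMG+AL medium with 23 nL pinned compound. After 24 h at 30 °C and 99% humidity, viability was read by BacTiter-Glo luminescence.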
NS1 inh = inhibitors of influenza NS1 protein function; AID 2326; Potency, µM (doses to about 46.1 µM), inactives show at the top dose activity, positive = more growth; hit rate 0.4% among 270,000; calls by dose curve; note: actives are rising curves; nearly all actives have a fitted effect of over 50% in size
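In this qHTS, NS1 from influenza A is expressed in budding yeast, where it slows growth. Cells are switched from glucose to 2% galactose medium (pH 6.0, -URA), treated with compound, and growth recovery is read at OD600.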
Pf growth 48h = P. falciparum growth inhibition at 48 hours (one generation); P. falciparum luciferase growth in erythrocytes, 48 h; Potency, µM (doses to about 28.7 µM), without a hit: at the top dose activity change, negative = inhibition, most hits filed as inhibitors; hit rate 5.9% among 310,000; AID 504832; note: % is set by controls: 0 for no effect and ±100 for the full control effect
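Luminescence readout; reporter = integrated firefly luciferase in P. falciparum. RBC culture at 2% hematocrit, 0.1% parasitemia final, 37 C/5% CO2; decreased signal taken as growth inhibition.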
SARS PLP yeast = blocks SARS-CoV papain-like protease in a yeast assay; Potency, µM (top dose mostly 32.9 µM), without a hit: at the highest dose activity, positive = growth rescue, hits mostly activators; S. cerevisiae expressing SARS-CoV PLpro, growth rescue; hit rate 0.19% among 330,000; calls by dose curve; note: 0% is about no effect; nearly all actives have a fitted effect of over 55% in size
Pf growth 96h = inhibits malaria parasite growth, 96 h | hit rate 6.9% among 320,000 | P. falciparum luciferase reporter growth, 96 h | Potency, µM (highest dose often 28.7 µM), without a hit: top-dose activity change, negative = inhibition, hits mostly inhibitors; note: % is set by controls: 0 for no effect and ±100 for the full control effect
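Two parasite generations (96 h, 37 C, 5% CO2) of compound exposure in infected erythrocytes (0.05% parasitemia, 2% hematocrit). Luciferase-reporter P. falciparum; decreased luminescence indicates inhibited growth, aimed at apicoplast-acting delayed death.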
* marks the source's active call; other numbers are inactive results; ? = inconclusive; · = not tested or not shown. Most compounds without a hit are left out; they make up all but 9.5% or so of the library. Unless noted, calls come from the whole dose curve; as a rule, active = well fitted inhibition curve with a large enough effect; inconclusive = small, poorly fitted or top-dose-only effect, or another doubt; inactive = no such curve, though single readings can be large or run the other way. Potency is the fitted concentration of half-maximal effect.

SMILES | RE007 growth inh | NS1 inh | Pf growth 48h | SARS PLP yeast | Pf growth 96h
CCCCC(CC)CNC(=O)C(Cc1ccccc1)NS(=O)(=O)c1ccc2c(c1)CCC(=O)N2 (configuration not stated) | -3% | · | ? | -2% | 12µM*
CC(=O)N1CCN(C(=O)CC2OC(=O)c3ccccc32)CC1 (configuration not stated) | 45µM* | -8% | ? | -45% | ?
O=c1c2cc(Cl)ccc2[nH]c(=S)n1Cc1cccs1 | 3% | 12% | 13% | 10% | 13µM*
CN(C)CCCN1c2ccccc2C(C)(C)c2ccccc21 | · | -4% | ? | · | 17µM*
O=C(Nc1ncccc1O)c1ccc(S(=O)(=O)Nc2ccccc2)cc1 | 1% | · | 0.83µM* | 0% | ?
O=C1[C@@H]2C(c3cccnc3)=NO[C@@H]2C(=O)N1c1ccc(Br)cc1 | 22µM* | 4% | 4% | -6% | 28%
CC(=O)N/C(=C\c1ccccc1)C(=O)OC(C)C(=O)Nc1ccccc1F (configuration not stated) | -5% | · | -27% | 9% | ?
COc1ccc2[nH]c3c(c2c1)CCN1C(=O)N([C@@H](C)C(=O)NC2CCCCC2C)C(=O)[C@]31C (some centres not stated) | 9% | 2% | 9.3µM* | 6% | 12µM*
Cc1cc(C(=O)CN2CCN(CC(=O)Nc3ccc(F)cc3)CC2)c(C)n1C1CC1 | 0% | · | ? | 1% | -7%
COc1nc(N/N=C/c2ccc(-c3ccccc3[N+](=O)[O-])o2)nc(N2CCOCC2)n1 | · | 9% | 14% | 9% | ?
CN(C)S(=O)(=O)c1ccc(N2CCCC2)c(C(=O)N2CCC(C(N)=O)CC2)c1 | -8% | · | 3% | 0% | ?
O=C(Nc1ccc(Oc2cccnc2)cc1)C1CCN(Cc2cccc(Cl)c2)CC1 | 4% | 19% | ? | 2% | -7%
O=C(CN1CCN(Cc2ccc(Cl)cc2)CC1)N/N=C/c1c[nH]c2ccccc12 | -3% | 5% | -6% | -3% | ?
Cc1ccc2c(c1)C1C=CCC1C(C(=O)O)N2 (configuration not stated) | · | 8% | ? | -13% | 2.6µM*
COc1cccc(N=C2SC(CC(=O)Nc3ccccc3)C(=O)N2Cc2ccccn2)c1 (configuration not stated) | 12% | · | ? | -3% | ?
CC(=O)NC(c1ccccc1)c1c(O)ccc2ccccc12 (configuration not stated) | 5% | 5% | 7% | -1% | -13%
CCOC(=O)c1c(C)[nH]c(C)c1S(=O)(=O)N(C)CC(=O)NCc1cccc(C)c1 | -10% | -2% | ? | 3% | 5.9µM*
CCN(CC)c1ccc(C(NC(=O)C(C)C)c2ccc3cccnc3c2O)cc1 (configuration not stated) | -21% | · | · | · | ·
CC(C)Nc1cc(C(C)(C)C)nc2c(-c3ccccc3)cnn12 | -20% | 1% | ? | 0% | 13µM*
COc1cccc(-c2sc3ccc(OC)cc3c2-c2cnc(N3CCOCC3)nc2)c1 | -17% | · | · | · | ·
COc1ccc(OC)c(NC(=O)CSc2nnc(-c3ccco3)n2-c2ccc(C(=O)O)cc2)c1 | -7% | 16% | 4.7µM* | -3% | 0.41µM*
CCOC(=O)c1ccc(N2C(=O)CC(N3CCN(Cc4ccccc4)CC3)C2=O)cc1 (configuration not stated) | -24% | -13% | -7% | -8% | ·
CCOc1ccc(C2C(C(=O)Nc3ccccc3)=C(C)N=c3s/c(=C/c4cccc(OCC(=O)O)c4)c(=O)n32)cc1 (configuration not stated) | -9% | ? | 0.47µM* | 1% | ?
COc1ccc(N2CCN(C(CNC(=O)C3CCCCC3)c3ccco3)CC2)cc1 (configuration not stated) | -4% | · | 13µM* | 3% | ?
COc1ccc(OCc2nn[nH]n2)cc1 | 3% | 12% | 48% | 16% | ?
SMILES | RE007 growth inh | NS1 inh | Pf growth 48h | SARS PLP yeast | Pf growth 96h
Cc1ccc2[nH]c(C(=O)O)c(-c3ccccc3)c2c1 | 5% | -61% | 7% | 5% | 7.4µM*
C/C=C(\C)C(=O)NCCN1C2=NC[C@@H](C)N2C[C@H]1Cc1ccc(O)cc1 | -10% | 2% | 51% | 1% | 50%
Cc1ccc(S(=O)(=O)c2nc(-c3ccccc3Cl)oc2N(C)C)cc1 | -18% | 5% | 132% | 2% | ?
O=C(CCCCC(=O)NN=Cc1ccc2c(c1)CCC2)NN=Cc1ccc2c(c1)CCC2 | -8% | · | · | · | ·
COc1ccc2nc(N=Nc3ccc(N(C)C)cc3)sc2c1 | -19% | 6% | 5% | 0% | 336%
CCCNC(=O)C1(CC2CC(c3ccccc3)=NO2)CCN(C(=O)C2(C)CC2)CC1 (configuration not stated) | -1% | · | · | · | ·
CCc1ccc(C2=NN(CCC(=O)NC3CCCCCC3)C(=O)CC2)cc1 | 6% | -19% | ? | -1% | 10µM*
Cc1cc2[nH]c3ccccc3c2c(C)n1 | -1% | 3% | 6.6µM* | 2% | 2.1µM*
Cc1ccc(-c2cc(C(F)F)n3ncc(C(=O)Nc4ccc(S(=O)(=O)Nc5ccccc5C)cc4)c3n2)cc1 | -10% | 5% | 1.9µM* | 0% | 15µM*
Cc1cccc(NC(=O)CCC2CCN(Cc3nccs3)CC2)c1 | -1% | 3% | -25% | 6% | 9.3µM*
O=C(Cc1ccc([N+](=O)[O-])cc1)N1CCCCCC1 | -6% | · | -8% | 4% | ?
CCN(CC)CCN(C(=O)/C=C/c1cccs1)c1nc2ccc(Cl)cc2s1 | 22% | 11% | ? | -2% | ?
COc1ccc(CN2CC(=O)N(c3cc(Cl)ccc3C)C2=S)cc1OC | 16% | 0% | 7.4µM* | -3% | 0%
COc1ccc(C2c3cc(OC)c(OC)cc3CCN2C(=O)c2cccc([N+](=O)[O-])c2)cc1OC (configuration not stated) | 2% | -14% | ? | 1% | 9.3µM*
Cc1cc(C)nc(Sc2nc(Nc3ccccc3)nc(Sc3nc(C)cc(C)n3)n2)n1 | 8% | -1% | ? | -7% | ?
Cc1cc(=O)oc(C)c1C(=O)NCCCN1CCN(c2ccc(F)cc2)CC1 | -2% | 5% | ? | 0% | 0.74µM*
O=c1cc(SCc2ccccc2)nc[nH]1 | -9% | · | · | · | ·
CCN(CC)CCCNC(=O)CN1C(=O)CSc2ccc(S(=O)(=O)N3CCOCC3)cc21 | -4% | -1% | -19% | 6% | ?
O=C(NCc1ccccc1)C1c2ccccc2OCC(=O)N1CC(F)(F)F (configuration not stated) | 1% | · | · | · | ·
